Bioassay records from PubChem.
Rows were chosen to be rich in hits. Some 4.6% of all compounds tested hit in one or more screens of this group.
NFkB transloc pot: enhances IL-1B driven NFkB nuclear translocation | HUVEC IL-1B NFkB p65 nuclear translocation imaging | activation, % at 2 µM | 94,000 compounds, 0.3% hits | AID 819;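 active = activation above 40%, about the mean plus 3 SD, also judged a hit on visual image review; inconclusive = activation above 40% but not a hit on visual review; inactive = activation not above 40% and no visual hit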;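 also: percent activation is computed from the nuclear over cytoplasmic p65 intensity ratio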
sEH inh: inhibitors of human soluble epoxide hydrolase; P34913; recombinant human sEH enzymatic activity assay; inhibition, % at 2 µM; 91,000 compounds, 0.34% hits; in the data active = inhibition above about 80%
Target sequence (P34913 whole entry, looked up): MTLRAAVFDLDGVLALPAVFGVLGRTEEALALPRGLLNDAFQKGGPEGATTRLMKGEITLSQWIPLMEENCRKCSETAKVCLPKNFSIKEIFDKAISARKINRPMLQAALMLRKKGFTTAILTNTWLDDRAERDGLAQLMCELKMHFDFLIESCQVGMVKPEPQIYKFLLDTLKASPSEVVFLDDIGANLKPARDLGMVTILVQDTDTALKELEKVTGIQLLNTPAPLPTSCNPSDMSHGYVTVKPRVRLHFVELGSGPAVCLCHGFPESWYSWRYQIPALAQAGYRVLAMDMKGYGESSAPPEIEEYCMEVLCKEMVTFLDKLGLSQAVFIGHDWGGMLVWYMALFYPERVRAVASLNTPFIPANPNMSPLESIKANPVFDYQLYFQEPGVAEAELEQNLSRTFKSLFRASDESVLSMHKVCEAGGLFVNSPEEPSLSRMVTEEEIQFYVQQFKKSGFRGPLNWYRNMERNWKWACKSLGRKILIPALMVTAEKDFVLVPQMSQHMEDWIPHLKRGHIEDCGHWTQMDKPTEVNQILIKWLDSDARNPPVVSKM
NFkB transloc inh: blocks IL-1B driven NFkB nuclear translocation in HUVEC cells. inhibition, % at 2 µM. HUVEC IL-1B NFkB p65 nuclear translocation imaging. 94,000 compounds, 0.43% hits;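 active = inhibition above about 30% together with a positive call from visual inspection of the well image, limit read from the data; inconclusive = inhibition above a set limit but visual check negative; inactive = inhibition not above a set limit, visual check negative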;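 also: nuclear over cytoplasmic p65 intensity ratio measured by imaging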
HUVEC tox IL1B: HUVEC cytotoxicity counter-screen, IL-1B stimulated. HUVEC cell count loss, Hoechst imaging. cell count reduction, % at 2 µM. 94,000 compounds, 0.41% hits. AID 845;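 active = cell count reduction more than 3 SD above the screen-wide mean, cut at about 70% in these data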
sEH act: activators of human soluble epoxide hydrolase; 91,000 compounds, 0.04% hits; AID 717; activation, % at 2 µM; purified human sEH enzymatic activity, activator screen; in the data active = activation above about 37%
Cav32 inh: blocks human Cav3.2 T-type calcium channel; 100,000 compounds, 4% hits; B-score at 10 µM; O95180; Cav3.2-expressing cells, Fluo-4 calcium fluorescence FDSS; active compounds read low;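 active = single-dose well whose peak fluorescence ratio is a statistical outlier from its plate by either plate-standardised score or position-corrected B-score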
A number is an active result; – = inactive; ? = inconclusive; · = not tested or not shown.

SMILES	NFkB transloc pot	sEH inh	NFkB transloc inh	HUVEC tox IL1B	sEH act	Cav32 inh
CCC(=O)N1CCN(c2ccc(Cl)cc2NC(=O)Cc2ccccc2)CC1	–	–	–	–	–	-6
CCN(CC)c1ccc2cc(C(N)=O)c(=O)oc2c1	–	–	–	–	–	–
COc1cccc(-c2noc(-c3cccs3)n2)c1	–	–	–	–	–	–
Cn1c(=O)n(Cc2ccc(F)cc2)c(=O)c2c1nc1n2CCCN1C1CCCCC1	–	–	–	–	–	-4.9
Cc1ccccc1N(C(=O)Cn1nnc(-c2cccs2)n1)C(C(=O)NCCC(C)C)c1ccco1 (centres undefined)	–	–	–	–	–	-3.5
CCn1c(=O)cc(SCC(=O)N2CCN(c3ccccc3OC)CC2)c2ccccc21	–	–	–	–	–	–
CCc1ccc(NC(=O)Cc2cn(C)c3ccccc23)cc1	–	–	–	–	–	-4.8
COc1ccc(NC(=O)CN(c2ccccc2)S(=O)(=O)N(C)C)cc1OC	–	–	–	–	–	–
Cc1ccc(COCCN2CCN(S(=O)(=O)c3ccccc3)CCC2=O)cc1	·	·	·	·	·	–
CCOc1ccc(-c2nc(CSCC(=O)N3CCN(c4cccc(OC)c4)CC3)c(C)o2)cc1	·	·	·	·	·	–
CCN(Cc1ccccc1)C(=O)CCc1nc(-c2ccc(C)cc2)no1	–	–	–	–	–	-7.5
CC(C)(C)n1[nH]c2c3c(ccc2c1=O)C(=O)c1ccccc1C3=O	–	–	–	–	–	–
COc1ccc(Cc2nnc(NC(=O)c3c(-c4ccccc4)noc3C)s2)cc1	–	–	–	–	–	-5.2
O=C(NCCCN1CCN(c2cccc(Cl)c2)CC1)C1(S(=O)(=O)c2ccc(Cl)cc2)CC1	–	–	–	–	–	-6.9
CCOC(=O)c1cccc(NC(=O)CSc2nnc(COc3ccccc3)n2CC)c1	–	–	–	–	–	-6.09
Cc1cccc(Cn2c(=O)c3c(nc4n3CCCN4Cc3ccccc3)n(C)c2=O)c1	?	–	–	–	–	–
Cc1ccc(C(=O)C(OC(=O)CN2C(=O)c3ccccc3C2=O)c2ccccc2)cc1 (centres undefined)	–	–	–	–	–	-5.93
CCn1nnnc1-c1ccc(OC)c(S(=O)(=O)Nc2ccc(C(=O)OC)cc2)c1	–	–	–	–	–	–
Cc1ccc(C(=O)C(OC(=O)CN2C(=O)c3ccccc3C2=O)c2ccccc2)cc1C (centres undefined)	–	–	–	–	–	-5.08
O=C(/C=C/c1ccccc1)N1CCN(c2ccc([N+](=O)[O-])c(N3CCOCC3)c2)CC1	–	–	–	–	–	–
COc1cccc(-c2nc(CS(=O)(=O)CC(=O)N3CCc4ccccc4C3)c(C)o2)c1	·	·	·	·	·	-4.8
CC12CCC(C(=O)NCCCn3ccnc3)(OC1=O)C2(C)C (centres undefined)	?	–	–	–	–	–
COc1ccccc1N1CCN(C(=O)c2ccc(C(C)(C)C)cc2)CC1	–	–	–	–	–	-5
Cc1ccc(S(=O)(=O)Nc2cccc(NC(=O)CN3CCCCC3)c2)cc1	–	–	–	–	–	–
O=C(NCCNS(=O)(=O)c1cccc(C(F)(F)F)c1)c1cc(OCC(F)(F)F)ccc1OCC(F)(F)F	–	–	–	–	–	–
SMILES	NFkB transloc pot	sEH inh	NFkB transloc inh	HUVEC tox IL1B	sEH act	Cav32 inh
O=C(C1CC1)N1CCc2[nH]c3ccccc3c2C1	–	–	–	–	–	–
Cc1ccc(C(=O)NCCSc2c(C)[nH]c3ccccc23)cc1[N+](=O)[O-]	·	·	·	·	·	-6.87
Cc1cc2c3c(c1)C(C)(c1ccccc1)CC(C)(C)N3C(=O)C21C(C#N)=C(N)OC2=C1C(=O)CC(C)(C)C2 (centres undefined)	–	–	–	–	–	–
Cc1ccc(Cn2c(C(C)Nc3nc(-c4ccc(Cl)c([N+](=O)[O-])c4)cs3)nc3cc(C(F)(F)F)ccc32)cc1 (centres undefined)	·	·	·	·	·	–
CCn1c(COc2cccc3ccccc23)nnc1SCC(=O)OC1CCCCC1	–	–	–	–	–	-5.59
O=C1CCSc2ccc(Cl)cc2N1Cc1cccc(Cl)c1	–	–	–	–	–	–
Cc1ccc(N(CC(=O)NCCSCc2ccco2)S(=O)(=O)c2ccc(C)cc2)cc1	–	–	–	–	–	-5.3
CCN(CC)c1ccc2cc(-c3nnc(-c4ccncc4)o3)c(=O)oc2c1	–	–	–	–	–	-4.02
O=C(c1ccc(C(F)(F)F)cc1)N1CCC(=O)N(C(COCc2ccc(C(F)(F)F)cc2)Cc2ccccc2)CC1 (centres undefined)	·	·	·	·	·	–
O=C(NC(Cc1ccccc1)C(=O)O)c1ccc(S(=O)(=O)N2CCOCC2)cc1 (centres undefined)	–	–	–	–	–	–
Cc1ccccc1SCC(=O)Nc1cccc(C#N)c1	–	–	–	–	–	–
COC(=O)CNc1c(-c2ccccn2)nc2ccc(Br)cn12	–	–	–	–	–	–
CCN(CC)S(=O)(=O)c1cc(NC(=O)COC(=O)CCc2nc3ccccc3s2)ccc1C	–	–	–	–	–	-4.8
Cc1ccccc1NC(=O)C(NS(=O)(=O)c1ccc2c(c1)c(=O)n(C)c(=O)n2C)c1ccccc1 (centres undefined)	–	·	–	–	·	–
CC1CN(c2ccc(S(=O)(=O)N3CCOCC3)cn2)CC(C)O1 (centres undefined)	–	–	40	–	–	–
COc1ccc(-c2cc(-c3cc(OC)ccc3O)[nH]n2)cc1	–	–	–	–	–	-4.5
O=C(CSc1nnc(Cc2cccs2)n1Cc1ccco1)Nc1ccc(Br)cc1	–	–	–	–	–	-4
CCCSc1nc2sc3c(c2c(=O)[nH]1)CCN(Cc1ccccc1)C3	–	–	–	–	–	-5.86
CCc1cc2c(=O)n(Cc3ccco3)c(SCC(=O)N3CCCc4ccccc43)nc2s1	–	–	–	–	–	-5.3
COc1ccccc1NC(=O)N1CCc2[nH]c3ccc(Cl)cc3c2C1	–	–	–	–	–	-5.1
CN(Cc1ccc(-n2cccn2)cc1)C(=O)c1cnn2c1NC(c1ccco1)CC2C(F)(F)F (centres undefined)	–	–	–	–	–	-7.6
Cc1c(C(=O)NCCCN2CCOCC2)sc2ncnc(N3CCN(c4ccccc4)CC3)c12	·	·	·	·	·	–
Cc1ccccc1N(CC(=O)Nc1ccccc1C(=O)O)S(C)(=O)=O	–	–	–	–	–	–
Cc1noc(NS(=O)(=O)c2ccc(NC(=O)CCC3CCCCC3)cc2)c1C	–	–	–	–	–	–
O=C(CCCCCCCC(=O)NCC1CCCO1)NCC1CCCO1 (centres undefined)	–	–	–	–	–	–
O=C(O)CCCCCNS(=O)(=O)c1ccc(Cl)cc1	–	–	47.1	–	–	–
O=C(CSCc1cnn(-c2ccccc2)c1-n1cccc1)NCc1ccc2c(c1)OCO2	–	–	–	–	–	-7.7
COc1cccc(C(C)NC(=O)Nc2cccc(C(F)(F)F)c2)c1 (centres undefined)	–	–	–	–	–	-8.29
CCc1cccc(NC(=O)Cc2cn(C)c3ccccc23)c1	·	–	·	·	–	-7.7
